Most compounds without a hit are left out; they make up all but 3.2% or so of the library.
Mcl1-Noxa inh – disrupts binding of human Mcl-1 to Noxa peptide; Q07820; TR-FRET Mcl-1/Noxa peptide binding, 2 h; inhibition, % at 21.7 µM; actives 1.5% (n = 220,000); AID 1022;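 active means compounds that cut the protein-peptide binding signal by more than 50% relative to plate controls in a single-dose test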;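 further: His-tagged Mcl-1 with rhodamine Noxa BH3 peptide and terbium anti-His antibody; 0% = Mcl-1 plus Noxa peptide wells and 100% = peptide-only wells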
14-3-3 Bad PPI – disrupts binding of bovine 14-3-3 zeta to phospho-Bad peptide | P63103 | TR-FRET 14-3-3zeta/Dy647-pBad peptide displacement, 1 h | inhibition, % at 21.7 µM | actives 0.71% (n = 220,000) | AID 781;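 active means inhibition above about 70%, limit read from the data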;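 further: 0% = full 14-3-3 plus peptide FRET controls and 100% = background without 14-3-3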
Target sequence (P63103 whole entry, looked up): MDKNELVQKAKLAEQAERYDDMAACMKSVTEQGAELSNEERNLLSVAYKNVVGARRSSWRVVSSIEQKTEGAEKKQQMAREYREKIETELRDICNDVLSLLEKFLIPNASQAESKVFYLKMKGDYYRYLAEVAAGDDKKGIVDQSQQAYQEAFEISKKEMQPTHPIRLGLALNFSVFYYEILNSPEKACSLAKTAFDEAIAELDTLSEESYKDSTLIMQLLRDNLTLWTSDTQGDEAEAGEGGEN
Mcl-1 Bim block – disrupts Bim peptide binding to human Mcl-1 | AID 1009 | actives 0.1% (n = 190,000) | Bead-based flow cytometry, Bim peptide-Mcl-1 binding | inhibition, % at 10 µM; in the data active means inhibition above about 40%;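 further: 0% = no compound tracer wells and 100% = peptide blocker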
Mcl1-Bid inh – Mcl-1/Bid interaction inhibition; TR-FRET Mcl-1/Bid-Dy647 peptide binding, 1536-well; AID 1021; inhibition, % at 21.7 µM; actives 0.97% (n = 220,000);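 active means compounds that cut the binding signal by more than half at the single screening dose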;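 further: His-tagged Mcl-1 with europium anti-His antibody binding Bid BH3 peptide; 0% = Mcl-1 plus peptide wells and 100% = peptide-only wells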
NCF1 inh – inhibitors of human p47phox binding | inhibition, % at 24.7 µM | p47phox/p22phox peptide binding, fluorescence polarization, 2 h | actives 0.53% (n = 220,000) | AID 1274;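 active means inhibition above about 30%, limit read from the data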;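 further: 0% = p47phox with labelled peptide and 100% = labelled peptide alone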
Target sequence (P14598 whole entry, looked up): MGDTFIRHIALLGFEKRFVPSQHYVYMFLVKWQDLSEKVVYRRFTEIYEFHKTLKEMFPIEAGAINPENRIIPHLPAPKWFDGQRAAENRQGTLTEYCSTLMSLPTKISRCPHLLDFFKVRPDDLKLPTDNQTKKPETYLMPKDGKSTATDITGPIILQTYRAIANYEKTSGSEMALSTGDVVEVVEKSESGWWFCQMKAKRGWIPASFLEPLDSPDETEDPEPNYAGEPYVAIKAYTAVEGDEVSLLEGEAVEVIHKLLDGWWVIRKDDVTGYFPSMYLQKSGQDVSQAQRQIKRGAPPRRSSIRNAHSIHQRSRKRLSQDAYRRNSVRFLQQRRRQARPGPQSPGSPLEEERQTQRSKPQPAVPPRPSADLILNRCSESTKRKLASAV
* hit, by the source's call; . = not tested or not shown; [ ] = remark or other dose.

SMILES	Mcl1-Noxa inh	14-3-3 Bad PPI	Mcl-1 Bim block	Mcl1-Bid inh	NCF1 inh
CCOC(=O)c1cc2c(=O)n3ccccc3nc2n(CCCOC)c1=NC(=O)c1cccnc1	-0.1	-1.8	1.0	-7.9	-9.8
CCCCN=Cc1c(C)[nH]n(-c2ccccc2)c1=S	20.2	-37.5	-4.0	-60.6	-4.4
C=C(C)C(=O)Nc1cccc(C2=NOC3(C2)C[C@H](C(N)=O)N(C(=O)COc2ccc(Cl)cc2)C3)c1 (some centres undefined)	68.6*	30.0	.	-128.8	-13.2
CCOc1ccc(/C=C/C(=O)Nc2ccc(N3CCOCC3)cc2)cc1	-4.8	-3.2	0.0	101.0*	1.0
CC(O)CNc1nc2ccccc2n1CC(=O)N1CCN(Cc2ccccc2)CC1 (centres undefined)	9.3	-10.9	-1.0	-13.9	9.2
COc1cc2c(cc1N/C=C(\C#N)c1nc(-c3ccccc3)cs1)oc1ccccc12	5.0	86.1*	1.0	-39.9	-69.4
O=C(COC(=O)CNC(=O)c1ccc(Cl)cc1)Nc1cccc(S(=O)(=O)N2CCCC2)c1	7.6	-0.4	.	-24.4	-7.6
CCn1c(Cc2c(C)[nH]c3ccccc23)nnc1SCC(=O)NCc1ccccc1	17.4	0.3	-4.0	-52.0	40.8*
S=c1[nH]nc(-c2ccncc2)n1/N=C/c1cn(-c2ccccc2)nc1-c1ccc(Cl)cc1	62.0*	28.4	.	-59.2	-7.0
Cc1nnc(Sc2cc(NCCO)c([N+](=O)[O-])c3nonc23)s1	76.7*	-7.3	5.0	-88.7	5.8
CCOC(=O)CSc1n[nH]c(NC(C)=O)n1	13.9	-3.5	0.0	-2.1	8.5
Cc1ccc2c(c1)/C(=N/O)CCS2	20.9	-13.3	0.0	-43.1	-8.9
CCOC(=O)c1c(N/N=C/c2ccncc2)n[nH]c1C	3.1	10.5	1.0	-70.2	-1.0
N=C1/C(=C/c2coc3ccccc3c2=O)C(=O)N=C2SC(c3ccco3)=NN12	45.8	38.0	.	-81.9	-63.0
CCCCOc1nc2ccccc2nc1C(C#N)S(=O)(=O)c1ccccc1 (centres undefined)	19.3	72.1*	-4.0	-23.6	-13.8
Cc1cc(NC(=O)NC(C)(C(F)(F)F)C(F)(F)F)no1	3.8	1.5	.	-19.9	-13.2
O=C(Nc1ccc(-c2cn3c(n2)SCC3)cc1)c1ccc2ccccc2n1	36.2	2.9	0.0	0.7	.
Brc1ccc(C2Nc3cccc4cccc(c34)N2)s1	100.0*	8.0	0.0	-13.1	1.6
O=C(c1cccc(C(F)(F)F)c1)C1CCCN(C(=O)CCn2cnnn2)C1 (centres undefined)	6.8	-4.7	.	0.9	7.1
COc1cc(C)c(CNc2cc(C)cc(C)c2)cc1C	-5.9	12.2	-2.0	-15.6	0.6
CCOc1ccc(N/C=C/C(=O)c2ccc(C)cc2)c([N+](=O)[O-])c1	22.1	-1.6	1.0	-8.2	36.8*
CCOC(=O)c1nnc(-c2ccc(C)cc2)nc1Sc1ccccc1Cl	14.0	-9.6	2.0	-2.6	-12.1
Cc1nc2sc3c(c2c2nc(-c4ccco4)nn12)CCCC3	-4.0	-6.5	5.0	-10.9	-22.8
COc1ccc(-n2c(N)c(C(=O)NCc3ccco3)c3nc4ccccc4nc32)cc1OC	33.8	33.0	0.0	45.3	-14.0
COc1ccc(OCCOCCN2CCc3ccccc3C2)cc1	14.8	46.1	4.0	61.7*	-1.6
SMILES	Mcl1-Noxa inh	14-3-3 Bad PPI	Mcl-1 Bim block	Mcl1-Bid inh	NCF1 inh
CCn1cc(C(=O)Nc2ccc(-n3cnnn3)c(OC)c2)c(=O)c2ccc(C)nc21	58.0*	-9.5	2.0	48.5	5.7
O=C(c1ccc(C(=O)N2CCCCCC2)cc1)N1CCCCCC1	3.8	-8.4	1.0	-1.1	-8.7
COC(=O)c1ccc(C#Cc2ccccc2)o1	-0.1	-1.5	.	-15.8	-3.2
CCOc1ccc(OCCN(C)Cc2ccccc2)cc1	10.0	40.5	-5.0	58.9*	-7.8
COc1ccc(CCNc2nc(-c3sc(C)nc3C)cs2)cc1OC	60.0*	63.8	0.0	73.4*	-15.8
CC(=O)Sc1nc(-c2ccccc2)[nH]c1S(=O)(=O)c1ccc(C)cc1	70.1*	-14.3	-2.0	-53.1	-6.7
Cc1ccc(OCCCC(=O)Nc2ccccc2C(F)(F)F)cc1	73.6*	9.2	-4.0	-9.7	-19.7
C#CCOCCOCCOCCNc1nc(N2CCN(C(=O)[C@H](Cc3cc4ccccc4[nH]3)n3cc([C@@H](N)C(C)CC)nn3)CC2)nc(N2CCN(C(=O)[C@H](Cc3cc4ccccc4[nH]3)n3cc([C@@H](N)Cc4ccc(O)cc4)nn3)CC2)n1 (some centres undefined)	61.2*	42.5	0.0	85.4*	79.4*
O=C(C1=NN[C@@H]2C(=O)N(c3cccc(C(F)(F)F)c3)C(=O)[C@H]12)c1cnccn1	13.4	-2.3	.	-29.9	-0.5
COc1ccc(NC(=O)Cn2nnc(C(=O)NCCc3ccc(OC)c(OC)c3)c2N)c(OC)c1	11.1	-4.5	-1.0	0.6	-0.4
CCOc1ccc(C(C)=O)cc1NC(=O)/C=C\C(=O)O	9.0	-7.1	-4.0	-12.3	8.2
O=C(CN1CCN(c2ccccc2O)CC1)Nc1ccc([N+](=O)[O-])cc1Br	23.8	-3.5	-1.0	-3.2	-7.6
CCOC(=O)Cc1csc(NC(=O)CSc2nnnn2-c2ccc(C)c(C)c2)n1	-18.8	5.5	-3.0	80.5*	-12.2
O=C(Nc1cc(Cl)cc(Cl)c1)C(NCCO)c1ccccc1 (centres undefined)	5.7	79.6*	0.0	38.0	2.9
Cn1nnnc1SCC(=O)NC(=O)c1cccc([N+](=O)[O-])c1	-8.1	-0.1	.	-39.8	-11.9
COc1cc(CNc2ccc(N3CCCC3)cc2)ccc1OCc1ccccc1	36.1	7.1	2.0	-55.9	5.7
Cc1cccc(OCC(=O)NNC(=O)c2ccc([N+](=O)[O-])cc2)c1	0.3	-6.6	0.0	-2.2	2.7
CCOC(=O)c1sc2nccc(OC)c2c1N=CN(C)C	-0.8	-5.5	-2.0	-10.5	-18.8
Cc1ccc(CNC(=O)Cc2noc3ccccc23)cc1	18.1	2.6	0.0	-17.3	-4.3
COc1cc(C(=O)OCn2nnc3ccccc3c2=O)cc(OC)c1OC	14.9	-1.1	0.0	62.2*	-4.6
Cc1cc(C)c2c(N)c(C(=O)c3ccccc3)oc2n1	-6.1	-1.2	7.0	-45.4	-3.3
Cc1nc2c(-c3ccc(Cl)cc3)cnn2c2c1CCC2	14.4	-14.4	0.0	85.2*	-6.9
CCOc1ccc(NC(=O)c2cc3c(C)nc4ccccc4c3o2)cc1	42.5	36.2	1.0	52.5*	13.7
COc1cc(CNc2ccc(N3CCCC3)cc2)ccc1OCc1ccccc1F	57.0*	1.8	1.0	-106.4	-2.7
CCN(CC)c1ccc(NC(=O)CN2CCN(CC(=O)Nc3ccccc3F)CC2)cc1	55.0*	-2.2	0.0	-51.3	-4.6
COC(=O)C1=C(C)NC(C)=C(C(=O)OC)C1c1ccc(OC(=O)c2oc3ccccc3c2C)c(OC)c1	13.9	-3.1	-1.0	-5.9	-4.8
COCCn1c(SCC(=O)N2CC(=O)Nc3ccccc32)nc2ccccc21	16.4	-2.7	-5.0	-12.9	-4.2
